CHX counter – counter-screen for Shiga toxin inhibitors: cycloheximide protein synthesis inhibition. cell reporter, cycloheximide protein synthesis inhibition counterscreen. max response, %. hit rate 12% among 300,000; in the data active = max response mostly above about 13%, no sharp cut-off; inactive = mostly below about 14%; note: read at 38.3 µM for the half of the compounds with a filed dose; 0% is about no effect
Pf growth 48h – inhibits P. falciparum growth in the first generation, 48 h | Potency, µM (titrated, usually from 28.7 µM), without a hit: top-dose activity change, negative = inhibition, usual class: inhibitors | P. falciparum luciferase growth in erythrocytes, 48 h | hit rate 5.9% among 310,000 | AID 504832; note: potency is the fitted concentration of half-maximal effect; % is set by controls: 0 for no effect and ±100 for the full control effect
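A one-generation exposure of luciferase-tagged malaria parasites in RPMI 1640/Albumax erythrocyte culture, 37 C and 5% CO2. Inhibition is inferred from decreased luminescence after adding detection reagent.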
Pf growth 96h – P. falciparum growth inhibition at 96 hours; hit rate 6.9% among 320,000; Potency, µM (top dose mostly 28.7 µM), for the others: at the highest dose activity change, negative = inhibition, actives largely listed as inhibitors; P. falciparum luciferase reporter growth, 96 h; AID 504834; note: potency is the fitted concentration of half-maximal effect; % is set by controls: 0 for no effect and ±100 for the full control effect
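Readout is luminescence from an integrated firefly luciferase in P. falciparum. Red cells, 2% hematocrit and 0.05% parasitemia final, were cultured with compound through two parasite generations (96 hours) at 37 C, 5% CO2.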
NS1 function inh – inhibitors of influenza NS1 protein function. Potency, µM (highest dose often 46.1 µM), for the others: at the top dose activity, positive = more growth. hit rate 0.4% among 270,000. AID 2326; calls by dose curve; note: potency is the fitted concentration of half-maximal effect; actives are rising curves; nearly all actives have a fitted effect of over 50% in size
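S. cerevisiae expressing influenza A NS1, grown in glucose, washed, then diluted 1:100 into pH 6.0 -URA galactose medium with 23 nl compound. Growth recovery read as OD600; NS1-free strain serves as control.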
Shiga toxin inh – inhibitors of Shiga toxin in Vero cells. AID 2315. inhibition, % at 38.7 µM. Vero cells, Shiga toxin protein synthesis inhibition reporter. hit rate 9.2% among 290,000; in the data active = inhibition mostly above about 28%, no sharp cut-off; inactive = mostly below about 43%; note: 0% is about no effect
Numbers without * were called inactive; [ ] = remark or other dose. An excerpt weighted towards active compounds, which were near 21% of everything screened. Unless noted, calls come from the whole dose curve; as a rule, active = well fitted inhibition curve with a large enough effect; inconclusive = small, poorly fitted or top-dose-only effect, or another doubt; inactive = no such curve, though single readings can be large or run the other way.

What do the screens show for `CCc1ccc(-c2nc(CS(=O)CC(=O)NCc3cccnc3)c(C)o2)cc1` (centres undefined)?
CHX counter: 18*; Pf growth 48h: 43%; Pf growth 96h: -10%; NS1 function inh: inconclusive; Shiga toxin inh: 16

Results for COc1ccc(Nc2nc(=O)c3cc([N+](=O)[O-])ccc3s2)cc1 ?
CHX counter: 4; Pf growth 48h: 8%; Pf growth 96h: 0%; NS1 function inh: 5%; Shiga toxin inh: -4

Results for Cc1nn(-c2cc(N3CCOCC3)ccc2[N+](=O)[O-])c(=O)c2ccccc12 ?
CHX counter: -4; Pf growth 96h: 14%; NS1 function inh: -1%; Shiga toxin inh: -18

How did C=CCNc1nc(Nc2ccc(-c3nc4ccccc4o3)cc2)nc(N2CCOCC2)n1 do in these assays?
CHX counter: 6; Pf growth 96h: 4.7µM*; NS1 function inh: 25%; Shiga toxin inh: 24

Results for CC(c1ccon1)N(C)C(=O)CCc1nnc(Cc2ccc(-c3ccccc3)cc2)o1 (centres undefined) ?
CHX counter: 16*; Pf growth 48h: inconclusive; Pf growth 96h: 26%; NS1 function inh: -1%; Shiga toxin inh: 40

How did COc1ccccc1Oc1ccc2c(c1)C(=O)N(c1cccc(O)c1)C2=O do in these assays?
CHX counter: 28*; Pf growth 48h: 2.6µM*; Pf growth 96h: 66%; NS1 function inh: -13%; Shiga toxin inh: 38*

Results for Cc1ccc(N2C(=O)CS(=O)(=O)CC2=O)cc1 ?
CHX counter: -7; Pf growth 48h: 24%; Pf growth 96h: 42%; NS1 function inh: 4%; Shiga toxin inh: 15

Results for O=C(NCc1ccccn1)C1CCN(S(=O)(=O)N2CCCC2)CC1 ?
CHX counter: -3; Pf growth 48h: 8%; Pf growth 96h: 12%; NS1 function inh: -1%; Shiga toxin inh: -3

How did COc1ccccc1OCCSc1nc(C)c(Cc2ccccc2)c(=O)[nH]1 do in these assays?
CHX counter: 1; Pf growth 48h: 67%; Pf growth 96h: 28%; NS1 function inh: -4%; Shiga toxin inh: -4

How did O=[N+]([O-])c1cc(/C=N\Nc2nc(-c3ccccc3)cs2)ccc1O do in these assays?
CHX counter: 23*; Pf growth 48h: 12µM*; Pf growth 96h: 31%; Shiga toxin inh: 93

Results for CC(C)c1nnc(SCC(=O)N2CCc3ccccc32)n1N ?
CHX counter: 5; Pf growth 48h: inconclusive; Pf growth 96h: -22%; Shiga toxin inh: 27

What do the screens show for `Cc1ccc(OCc2nc(C#N)c(N3CCCCC3)o2)cc1`?
CHX counter: 18*; Pf growth 48h: inconclusive; Pf growth 96h: -17%; NS1 function inh: -33%; Shiga toxin inh: 14

How did CCc1ccc(NC(=O)CCC(=O)Nc2nnc(C(F)(F)F)s2)cc1 do in these assays?
CHX counter: -3; Pf growth 48h: 46%; Pf growth 96h: 43%; NS1 function inh: 5%; Shiga toxin inh: 4

Results for O=C(N/N=C/c1ccc(OC(=O)c2ccccc2Cl)cc1)c1cc(O)cc(O)c1 ?
CHX counter: 11; Pf growth 48h: 74%; Pf growth 96h: inconclusive; NS1 function inh: -11%; Shiga toxin inh: 28

What do the screens show for `CCC(SC1=N/C(=C/c2ccccc2)C(=O)N1c1ccccc1)C(=O)Nc1cc(C)on1` (centres undefined)?
CHX counter: -2; Pf growth 48h: 5.9µM*; Pf growth 96h: 10%; NS1 function inh: -9%; Shiga toxin inh: -11

How did COc1ccc(C(OCC(O)CNCCc2ccccc2)c2ccc(OC)cc2)cc1 (centres undefined) do in these assays?
CHX counter: -6; Pf growth 48h: 9.3µM*; Pf growth 96h: 4.1µM*; NS1 function inh: -5%; Shiga toxin inh: -2

How did CCC[C@@H]1C[C@@H](C(=O)N[C@H]([C@@H](C)O)[C@H]2O[C@H](SC)[C@H](O)[C@@H](O)C2O)N(C)C1 (some centres undefined) do in these assays?
CHX counter: -2; Pf growth 48h: 0.042µM*; Pf growth 96h: 0.13µM*; NS1 function inh: -5%; Shiga toxin inh: -2

What do the screens show for `CNC(=O)c1ccsc1NC(=O)c1ccccc1`?
CHX counter: 25*; Pf growth 48h: 41%; Pf growth 96h: inconclusive; NS1 function inh: -48%; Shiga toxin inh: 16*

How did Cc1onc(-c2c(F)cccc2Cl)c1C(=O)Nc1cccc(S(=O)(=O)NCc2ccco2)c1 do in these assays?
CHX counter: 38*; Pf growth 48h: -26%; Pf growth 96h: inconclusive; Shiga toxin inh: 59*

How did N/C(=N\OC(=O)c1ccc2c(c1)OCO2)c1ccc(Cl)cc1 do in these assays?
CHX counter: 62*; Pf growth 48h: inconclusive; Pf growth 96h: inconclusive; NS1 function inh: -141%; Shiga toxin inh: 91*

What do the screens show for `CCc1ccc2nc(N(CCCN(C)C)C(=O)c3ccc(S(=O)(=O)N4CCCC4)cc3)sc2c1`?
CHX counter: 1; Pf growth 48h: inconclusive; Pf growth 96h: inconclusive; NS1 function inh: -2%; Shiga toxin inh: -4

What do the screens show for `O=C(CN1CCN(S(=O)(=O)N2CCCCC2)CC1)Nc1ccc(Br)cc1`?
CHX counter: -1; Pf growth 48h: -4%; Pf growth 96h: 17%; NS1 function inh: -37%; Shiga toxin inh: -8

Results for Cc1cc(NC(=O)CCC(=O)N(c2ccccc2)C(C(=O)NC2CCCC2)c2ccccc2C)no1 (centres undefined) ?
CHX counter: -4; Pf growth 48h: 13µM*; Pf growth 96h: inconclusive; NS1 function inh: 3%; Shiga toxin inh: -4

Results for COc1cc(C(=O)Nc2ccc(S(=O)(=O)Nc3cnc4ccccc4n3)cc2)cc(OC)c1OC ?
CHX counter: -1; Pf growth 48h: inconclusive; Pf growth 96h: 12µM*; NS1 function inh: inconclusive; Shiga toxin inh: -17

What do the screens show for `CCOC(=O)N1CCN(C(=O)c2ccc3c(c2)NC(=O)/C(=C\c2ccc(OC)c(OC)c2)S3)CC1`?
CHX counter: -1; Pf growth 48h: inconclusive; Pf growth 96h: 13µM*; NS1 function inh: 9%; Shiga toxin inh: -5

Results for COc1ccc(N2CC(C)Cn3c2nc2c3c(=O)n(Cc3ccc(C)cc3)c(=O)n2C)c(OC)c1 (centres undefined) ?
CHX counter: 6; Pf growth 48h: 4.7µM*; Pf growth 96h: inconclusive; Shiga toxin inh: -23

How did CCOC(=O)N1CCC(NC(=O)c2ccc3c(c2)N(Cc2ccc(C)cc2)CCS3)CC1 do in these assays?
CHX counter: -3; Pf growth 48h: inconclusive; Pf growth 96h: inconclusive; NS1 function inh: 0%; Shiga toxin inh: 6

Results for Cn1nc(C(F)(F)F)c(-c2ccc(Br)cc2)c1NC(=O)c1nccnc1C(=O)O ?
CHX counter: 1; Pf growth 48h: 15%; Pf growth 96h: 33%; NS1 function inh: 5%; Shiga toxin inh: -4

Results for Cc1ccc(C(=O)COC(=O)c2ccc3c(c2)C(=O)N(c2cccc4ncccc24)C3=O)cc1C ?
CHX counter: -4; Pf growth 48h: 15%; Pf growth 96h: 0%; NS1 function inh: 1%; Shiga toxin inh: -15

Compound activity deposited in PubChem by National Center for Advancing Translational Sciences (NCATS).
